Screening results deposited in PubChem BioAssay by several laboratories.
PERK inhibitor – human PERK inhibition, primary cell-based screen. inhibition, % at 5.6 µM. AID 1416. CHO PERK-DD fusion, SEAP luminescence translation reporter. 220,000 tested, 0.17% active;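 active = inhibition above the mean inhibition of all tested compounds plus 3 SD, set separately per screening campaign, cut at about 2.9% in these data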;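 also: PERK kinase domain activated by AP20187 dimerizer at 100 nM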
PABP1 MLLE inh – blocks PAM2 peptide binding to the PABP1 MLLE domain | GST-MLLE / FITC-PAM2 fluorescence polarization | inhibition, % at 20 µM | 360,000 tested, 0.36% active | AID 588489; in the data active = inhibition above about 35%, passing the limit was not always enough
Target sequence (P11940 whole entry, looked up, the tested form may be a part): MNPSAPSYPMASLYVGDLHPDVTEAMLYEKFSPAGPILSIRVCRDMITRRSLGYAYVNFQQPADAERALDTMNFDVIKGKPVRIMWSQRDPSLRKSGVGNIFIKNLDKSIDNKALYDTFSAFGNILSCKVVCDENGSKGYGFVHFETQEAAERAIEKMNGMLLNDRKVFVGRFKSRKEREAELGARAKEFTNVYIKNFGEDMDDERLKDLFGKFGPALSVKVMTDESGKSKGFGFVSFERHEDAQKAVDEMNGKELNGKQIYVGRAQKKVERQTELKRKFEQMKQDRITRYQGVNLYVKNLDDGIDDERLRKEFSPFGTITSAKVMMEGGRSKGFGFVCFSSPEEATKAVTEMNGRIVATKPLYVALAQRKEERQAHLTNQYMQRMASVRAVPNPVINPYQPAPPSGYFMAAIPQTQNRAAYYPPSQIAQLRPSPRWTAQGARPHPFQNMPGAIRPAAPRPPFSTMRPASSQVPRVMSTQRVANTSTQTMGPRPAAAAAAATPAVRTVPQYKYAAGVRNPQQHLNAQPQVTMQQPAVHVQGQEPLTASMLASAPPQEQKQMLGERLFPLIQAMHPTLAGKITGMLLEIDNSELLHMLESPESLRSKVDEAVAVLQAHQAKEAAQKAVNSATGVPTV
PABP FP inh – PABP-poly(A) binding inhibition; P11940; PABP-poly(A) RNA binding, fluorescence polarization; inhibition, % at 35 µM; 290,000 tested, 1% active; AID 2014;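 also: calls also rest on retests at 20 µM and on dose response follow-up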
eIF4E-4G inh – blocks eIF4E binding to eIF4G; TR-FRET eIF4E-eIF4GI(517-606) binding, 2 h; inhibition, % at 21.7 µM; 220,000 tested, 0.37% active;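 active = inhibition above about 30%, limit read from the data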
eIF4H FP inh – inhibitors of RNA binding by human eIF4H | AID 2012 | Q15056 | eIF4H fluorescence polarization binding assay | inhibition, % at 35 µM | 290,000 tested, 0.94% active;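 also: calls also rest on retests at 20 µM and on dose response follow-up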
Numbers stand for hits; - = inactive; ? = inconclusive; . = no result given; + = active, no number; [ ] = dose if it differs, or a comment. The list is not random: actives were taken first. Their share in the collection is about 1.6%. Unless noted, no rule for the calls is given here.

SMILES | PERK inhibitor | PABP1 MLLE inh | PABP FP inh | eIF4E-4G inh | eIF4H FP inh
CCOc1ccccc1NC(=O)COC(=O)C1COc2ccccc2O1 (stereo not drawn) | . | - | . | . | .
COc1ccc(CC(=O)O/N=C(\N)c2ccccn2)cc1 | 3.1 | - | - | - | -
CCC1(c2ccccc2)NC(=S)N(c2ccc(C)c(C)c2)N1 (stereo not drawn) | - | - | - | 51.8 | -
CC(O)c1n(C)c(Cl)c[n+]1C (stereo not drawn) | - | - | 64.6 | - | -
C=CCNC(=S)Nc1cccc2ccccc12 | 3.0 | - | - | - | -
O=C(N/N=C/c1cn(Cc2cccc(F)c2)c2ccccc12)c1cc(O)cc(O)c1 | . | - | 89 | . | 100
O=c1oc2c3c4c(cc2s1)CCCN4CCC3 | - | 74 | 122 | - | 122
CCCOC(=O)c1c(NC(=O)C2CCCO2)sc(C(=O)OC)c1C (stereo not drawn) | - | 45 | - | - | -
CCOC(=O)c1sc(NC(=O)C2CCCO2)c(C(=O)OC)c1C (stereo not drawn) | - | . | . | . | .
COc1ccc(Cl)cc1CN1CCN(c2nc(C)cc(C)c2C#N)CC1 | - | - | 73.2 | - | 45.9
O=C(/C=C/c1ccco1)Nc1cccc(C(=O)Nc2ccccc2C(=O)O)c1 | - | - | 74 | - | 89
Cc1cc(=O)[nH]c(SCC(=O)NC(C)C2CC3CCC2C3)c1C#N (stereo not drawn) | - | - | 78.7 | - | 3.3
Cc1ccc(OCCC(=O)O)cc1 | - | - | 23 | - | ?
Cc1nn(CC(=O)N(C)C)c(C)c1S(=O)(=O)N1CCOCC1 | . | - | . | . | .
COc1ccc(/C=N/c2c(-c3ccco3)nc3ccccn23)cc1OC | - | 47 | ? | - | ?
O=C(N/N=C/C=C/c1ccco1)c1ccccc1Cl | - | - | + | - | 77.7
CCN(C(=O)COC(=O)c1n[nH]c2ccccc12)c1ccccc1 | . | - | . | . | .
O=c1c2cc(N3CCOCC3)ccc2[nH]c(=S)n1Cc1ccc(Cl)cc1 | - | - | - | - | -
Cc1cc(NC(=O)CSc2nnc(COc3ccccc3)n2Cc2ccco2)no1 | - | - | - | - | -
COC(=O)c1ccccc1NC(=O)CCS(=O)(=O)c1ccc(Br)cc1 | - | - | - | - | 86
Cc1c(N2C(=O)/C(=C/c3ccccc3)SC2=S)c(=O)n(-c2ccccc2)n1C | - | - | - | - | -
C=CCSc1nc(-c2ccc(OC)cc2)c(C#N)c(=O)n1CC=C | - | - | - | 89 | -
COc1ccc(CCC(=O)Nc2ccccc2C(F)(F)F)cc1 | - | - | 18 | - | 80
FC(F)(F)c1cccc(-c2nc3nc(Cl)c(Cl)nc3[nH]2)c1 | - | - | 32 | - | ?
N=c1n(CCN2CCCC2)c2ccccc2n1CC(O)c1ccco1 (stereo not drawn) | - | 44 | - | - | -
SMILES | PERK inhibitor | PABP1 MLLE inh | PABP FP inh | eIF4E-4G inh | eIF4H FP inh
O=c1cc(-c2ccc(O)cc2)oc2cc(O)c(C3OC(CO)C(O)C(O)C3O)c(O)c12 (stereo not drawn) | - | - | 20.9 | - | 66.9
Cc1oc(-c2ccc(Cl)cc2)cc1-c1nn2c(-c3ccco3)nnc2s1 | . | . | 56 | . | 64
Cc1cc(C)nc(NN2C(=O)/C(=C/c3ccc(O)cc3)SC2=S)n1 | - | - | 75.8 | - | ?
O=C(COC(=O)CCc1c[nH]c(=O)[nH]1)Nc1cccc(Cl)c1 | - | 39 | - | - | -
CC1=C(C(N)=O)C(c2ccccc2[N+](=O)[O-])n2ncnc2N1 (stereo not drawn) | . | - | - | . | -
CCc1nc2c(OCc3cccc(Cl)c3)cccn2c1N(C)C(=O)c1ccc(OC)cc1 | . | - | . | . | .
CCCc1n(CC(O)COCc2ccccc2)c2ccccc2[n+]1C (stereo not drawn) | - | - | - | - | -
Cc1noc(C)c1NC(=O)N(C)C[C@H]1Oc2c(NC(=O)C3CCCCC3)cccc2C(=O)N([C@H](C)CO)C[C@@H]1C | . | - | . | . | .
COc1ccc(C(C)C)cc1-c1cncc(NC(C)=O)n1 | . | - | . | . | .
O=[N+]([O-])c1c(NCCCO)cc(SCc2ccco2)c2nonc12 | - | 41 | - | - | ?
O=C(Cn1ccc2ccccc2c1=O)NCC(=O)N1CCN(c2ccc(F)cc2)CC1 | . | - | - | . | -
O=C(NCCc1ccccc1)C(c1ccc(F)cc1)N(C(=O)c1csnn1)C1CC1 (stereo not drawn) | . | - | - | . | -
Cc1ccccc1-n1c2nc(=O)n(C)c(=O)c-2cc2ccccc21 | - | - | 66.4 | - | -
O=C(Cc1cccs1)N/N=C/C=C\c1ccco1 | - | - | 0.5 | - | 102.6
C[C@@H]1CN([C@H](C)CO)C(=O)Cc2cc(NC(=O)CCC(F)(F)F)ccc2O[C@@H]1CN(C)S(=O)(=O)c1ccccc1 | . | - | . | . | .
Oc1ccc(Br)cc1C=Nc1cccn2cc(-c3ccccc3)nc12 | - | 40 | - | - | -
CC1(C)CC(=O)C=C(Nc2cccc(F)c2)C1 | . | - | - | . | -
Cc1ccc2c(c1)N1C(=O)c3ccccc3C1C1=C(CC(C)(C)CC1=O)N2 (stereo not drawn) | - | - | - | - | +
CC(C)(C)n1nc2c(c1NC(=O)COc1ccc(Cl)cc1)CS(=O)(=O)C2 | - | - | 72.3 | - | +
COc1ccc(C(=O)[C@@H]2CC[C@](C)(C(=O)O)C2(C)C)cc1 | . | - | . | . | .
Cn1c(=O)c(=O)n(C)c2cc(S(=O)(=O)Nc3ccc4c(c3)OCCO4)ccc21 | - | - | - | - | -
O=C1NC(=Nc2ccc3ccccc3c2)S/C1=C/c1ccco1 | - | - | - | - | 80
CC1Cc2ccccc2N1C(=O)CN1C(=O)NC2(CCCCC2)C1=O (stereo not drawn) | . | - | . | . | .
Cn1c(SCC(=O)N/N=C/C=C\c2ccco2)nc2ccccc21 | - | - | 55.6 | - | 90.3
C=CCN1C(=O)C2(OCCCO2)c2cc(C)ccc21 | . | - | - | . | -
SMILES | PERK inhibitor | PABP1 MLLE inh | PABP FP inh | eIF4E-4G inh | eIF4H FP inh
CCOc1cc(-c2cc(-c3ccc(C)cc3)nc(N)c2C#N)ccc1O | - | - | 74 | - | 58
Cn1ccc(CC(=O)N2CCC(N3CCC(C(=O)N4CCCC4)CC3)CC2)c1 | - | - | 24 | - | 52
O=C(Nc1ccccc1)Nc1ccccc1NS(=O)(=O)c1cccs1 | - | - | - | - | -
CC(=O)N1Cc2ccccc2CC1C(=O)NCc1ccccc1F (stereo not drawn) | . | - | - | . | -
Cc1ccc2c(Cl)cc(Cl)c(OCC(=O)NCc3ccco3)c2n1 | - | . | 62 | 47[fluorescence artefact?] | 98
CS(=O)(=O)c1ccc(C(=O)Nc2nc(-c3ccco3)c(-c3ccco3)s2)cc1 | . | - | . | . | .
O=c1c2ccccc2nc(-c2ccco2)n1/N=C/c1ccco1 | - | - | 90.9 | - | 96.6
CC(=O)Nc1cccc(NC(=O)CSc2ncc(C(=O)Nc3ccccc3)c(=O)n2C)c1 | . | 42.0 | . | . | .
N#Cc1c(=O)c2nc(NCCCO)ncc2n2c(=O)c3ccccc3[nH]c12 | - | - | 35 | - | 78
O=C(N/N=C\c1ccc(-c2ccccc2[N+](=O)[O-])o1)C1COc2ccccc2O1 (stereo not drawn) | - | - | - | - | -
CCCCNC(=O)C(C#N)c1nc2ccccc2nc1N1CCN(Cc2ccc3c(c2)OCO3)CC1 (stereo not drawn) | . | - | . | . | .
O=C(COC(=O)/C=C/c1ccco1)NCc1ccco1 | - | - | - | - | 86
O=S(=O)(/N=C(/Sc1ccccc1)c1ccccc1)c1ccccc1 | - | 38 | - | - | -
